Compounds without any hit were thinned out: in the full panel of roughly 83,000, 20% have a hit.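 The test compound was applied at a single concentration to cells in 96-well plates for 48 hours, and percent growth was recorded.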 Unmarked numbers belong to inactive results. Calls of active or inactive are those of the source. The calls were made as follows: active = growth percent below 10; inactive = the rest.
Key:
Assay in all cases: NCI-60 one-dose screen, 48 h (100 = growth as untreated, 0 = no growth, -100 = all killed)
[1] = test system: HCT-15 colon; details: 10 µM unless noted
[2] = test system: HT29 colon; details: 10 µM unless noted
[3] = test system: SNB-75 CNS; details: 10 µM unless noted
[4] = test system: SNB-19 CNS; details: 10 µM unless noted
[5] = test system: U251 CNS; details: 10 µM unless noted
[6] = test system: PC-3 prostate; details: 10 µM unless noted
[7] = test system: SK-MEL-5 melanoma; details: 10 µM unless noted
[8] = test system: UACC-62 melanoma; details: 10 µM unless noted
[9] = test system: LOX IMVI melanoma; details: 10 µM
[10] = test system: SK-MEL-28 melanoma; details: 10 µM unless noted
[11] = test system: SN12C renal; details: 10 µM unless noted
[12] = test system: UO-31 renal; details: 10 µM unless noted
[13] = test system: TK-10 renal; details: 10 µM unless noted
[14] = test system: ACHN renal; details: 10 µM unless noted
[15] = test system: CAKI-1 renal; details: 10 µM unless noted
[16] = test system: A498 renal; details: 10 µM unless noted
[17] = test system: CCRF-CEM leukemia; details: 10 µM unless noted
[18] = test system: MOLT-4 leukemia; details: 10 µM unless noted
[19] = test system: SK-MEL-2 melanoma; details: 10 µM unless noted
[20] = test system: EKVX NSCLC; details: 10 µM unless noted

Structure (SMILES)	growth [1]	growth [2]	growth [3]	growth [4] [%]	growth [5]	growth [6] [%]	growth [7]	growth [8]	growth [9]	growth [10] [%]	growth [11]	growth [12]	growth [13] [%]	growth [14]	growth [15] [%]	growth [16] [%]	growth [17]	growth [18]	growth [19]	growth [20]
Cc1cccnc1NC1OC(=O)c2ccccc21 (configuration not stated)	96.7%	104%	96.5%	101	101%	114	105%	96.6%	94.9%	112	105%	85.8%	97	103%	99.5	94.7	104%	99.3%	–	–
O=c1cc(C(F)(F)F)[nH]c(=S)[nH]1	103%	108%	102%	94.4	101%	116	98.7%	99.5%	–	105	95%	87.3%	97.7	108%	88	139	119%	105%	111%	95%
Cc1cc(NC(=O)c2ccccc2)c(Cl)cc1N	100%	102%	100%	93.9	102%	108	97.5%	89.8%	97.6%	124	100%	86.6%	141	98.8%	–	–	47.9%	–	–	107%
O=C(CCl)Nc1ccccc1SCc1cc(Cl)cc2c1OCOC2	88.5%	82.5%	73.9%	99.5	88.9%	82.2	63.3%	81.2%	-76% (active)	94	91.3%	75.7%	126	85.5%	35	103	-27.5% (active)	–	–	–
COc1ccc(/C=N/NC(=O)COCC(=O)N/N=C/c2ccc(OC)cc2)cc1	97.8%	130%	88.6%	110	96.2%	88.8	97.9%	101%	102%	100	99%	92.5%	115	97.2%	98.8	85.6	86.8%	98.3%	–	–
COC(=O)C1(CC(C)=O)NC(=S)NC(=O)C1C#N (configuration not stated)	106%	104%	112%	98.4	109%	119	100%	103%	–	118	101%	92.2%	103	109%	94.6	147	101%	108%	119%	96.4%
O=C(Nc1c(Cl)cc(Cl)cc1Cl)ON=C1CCCCC1	102%	104%	94.4%	108	104%	114	101%	98.7%	–	106	98.4%	90.2%	100	102%	97.2	105	102%	109%	107%	105%
C=C(c1ccc(N(C)C)cc1)c1ccc(N(C)C)cc1	6.8% (active)	-31.6% (active)	-14.5% (active)	20.6	3.57% (active)	25.7	-0.97% (active)	-8.67% (active)	–	31.5	1.84% (active)	28.8%	58.2	36.1%	22.2	78.8	-14.1% (active)	5.78% (active)	-8.02% (active)	6.55% (active)
COc1nc(Nc2cccc(C(F)(F)F)c2)nc(OC)n1	103%	96.1%	84.3%	101	89.4%	98.7	94%	103%	107%	109	102%	–	111	110%	103	85.3	95.5%	86.4%	–	–
Nc1cc2c(cc1Cl)C(=O)c1ccccc1C2=O	70.6%	83.8%	30.9%	36.2	-34.1% (active)	72.5	91.9%	73.2%	–	101	34%	-15% (active)	33.8	3.29% (active)	41.5	103	80.5%	85.8%	111%	42.5%
S=c1nc(-c2ccccn2)c(-c2ccccn2)n[nH]1	100%	103%	107%	112	102%	97.7	108%	116%	95.9%	114	118%	81.1%	98.6	–	110	119	97.2%	87.7%	–	–
O=C(O)Cc1ccc(Cl)cc1	112%	107%	102%	108	104%	85.7	114%	110%	103%	132	122%	99.4%	107	103%	–	95.9	132%	8.9% (active)	–	79.2%
O=C1NCC2CCCC1C2 (configuration not stated)	104%	105%	77.2%	99.6	112%	114	107%	105%	103%	110	101%	92.7%	101	111%	–	133	104%	103%	–	118%
Cc1cc(CO)c(O)c(CO)c1	102%	95.4%	64.4%	114	98.8%	101	108%	104%	90.7%	108	111%	90.9%	97.1	103%	96.8	95.5	–	21.4%	–	106%
NCCCN1CCCC1=O	116%	112%	116%	95.3	108%	96.9	100%	96.4%	–	111	97.5%	95.7%	100	113%	109	103	114%	97.1%	117%	122%
C=C(C)[C@@H]1CC[C@]2(CO)CC[C@]3(C)[C@H](CC[C@@H]4[C@@]5(C)CC[C@H](O)C(C)(C)[C@@H]5CC[C@]43C)[C@@H]12	89.7%	46.2%	3.72% (active)	48	24.9%	38.7	-60.5% (active)	60.5%	32.2%	–	47.5%	27.8%	51	18.3%	72.6	–	75.7%	71.1%	82.1%	66.4%
CCOc1ccccc1NC(=O)CCl	85.9%	89.3%	88.3%	101	29%	83.5	71.2%	83.7%	85.3%	87	94.5%	116%	94.5	108%	95.6	113	–	70.2%	–	111%
